# Results taken from PubChem BioAssay AID588405 (Sanford-Burnham Center for Chemical Genomics, 2011).
# Hit rate of the full screen: of about 360,000 compounds, about 6,200 (1.7%) were called active. The sample holds actives, similar compounds and a random draw of the others, so the mix is not that of the screen. Unmarked numbers belong to inactive results.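 How the source made its calls: active means inhibition of at least 50% at 20 µM; inactive means the rest.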
# Assay: inhibition of PEG-3 promoter activity – cell-based, HeLa, luciferase luminescence, primary screen (AID 588405)
# Conditions: HeLa PEG-Prom luciferase reporter, overnight, at 20 µM, stronger effect = higher value
row,SMILES,inhibition
1,COCCNc1ncnc2c1ncn2[C@H]1CN(CCN2CCOCC2)C[C@@H](CO)O1,0.57%
2,O=C(c1[nH]ncc1-c1ccc(Cl)cc1)C1CO1 (stereo not given),52% (active)
3,CC(=O)c1ccc(-c2cnc3c(NC=O)cc(-c4cccc(NS(C)(=O)=O)c4)cn23)cc1,48.1%
4,O=C(NC(c1ccc(Cl)cc1)c1cnccn1)C1CCN(Cc2ccc(Cl)cc2)CC1 (stereo not given),6.83%
5,CC(=O)Nc1c2c(nn1-c1cccc(C)c1)CSC2,1.92%
6,CCCCNC(=O)C(C)N(CCN(C)C)C(=O)CCCN1C(=O)NC(c2ccc(Cl)cc2)C(C(=O)OCc2ccccc2)=C1C (stereo not given),92.9% (active)
7,CC(=O)N1CCN(S(=O)(=O)c2ccc(C)c([N+](=O)[O-])c2)C1C(C)C (stereo not given),9.74%
8,CC(=O)Nc1ccc(NC(=O)COC(=O)c2ccccc2C(=O)c2ccccc2)cc1,-1.14%
9,COc1ccc2c3c1O[C@H]1C[C@@H](O)C=C[C@@]31CCN(C)C2,-14.7%
10,O=C(Nc1ccccc1C(=O)NCC1CCCO1)c1ccccc1F (stereo not given),6%
11,C[C@H]([C@@H](O)[C@@H](O)[C@@H](C)C(C)(C)C)[C@H]1CC[C@H]2C3CC[C@H]4C[C@H](OS(=O)(=O)O)[C@@H](OS(=O)(=O)O)C[C@]4(C)[C@H]3CC[C@]12C (stereo not given in full),6.06%
12,CN1OC[C@@H]2CN(S(=O)(=O)c3cccc(C(F)(F)F)c3)[C@H](c3ccc(-c4cc5ccccc5o4)cc3)C[C@@H]21,68.8% (active)
13,CCCCC(=O)NC(c1ccc(OC)c(OC)c1)c1ccc2cccnc2c1O (stereo not given),60.4% (active)
14,CCCS(=O)(=O)NC(=O)C1(C)CCCN(C(=O)c2cc(C)on2)C1 (stereo not given),9.06%
15,OC[C@@H]1CN(Cc2ccc(Cl)cc2)C[C@H](n2cnc3c(NCc4ccncc4)ncnc32)O1,8.27%
16,COc1cccc(C(O)c2ncc(-c3ccc4ccccc4c3)[nH]2)c1 (stereo not given),-68.4%
17,CCN(CC)C(=O)C1=C(C)N(Cc2ccc(F)cc2)C(=O)C(CC(=O)NC2CCCC2)C1 (stereo not given),11%
18,CC(C)Oc1cc(F)ccc1-c1cc(C(=O)Nc2cccc(Cl)c2)[nH]n1,-14.2%
19,Nc1ncnc2c1ncn2[C@@H]1O[C@H](C(=O)N2CCSC2)[C@@H](O)[C@H]1O,-1.06%
20,COC(=O)c1c(NC(=O)COc2ccc(Cl)cc2Cl)sc2c1CC(C)(C)NC2(C)C,92.3% (active)
21,COCc1cccc(-c2csc(C(O)c3ccc(F)cc3)n2)c1 (stereo not given),-120%
22,O=C(CCCCCn1c(=S)[nH]c2cc3c(cc2c1=O)OCO3)N1CCN(c2ccc(F)cc2)CC1,-0.75%
23,COc1ccc(C)cc1NC(=O)CCS(=O)(=O)c1cccc2nonc12,-14.4%

row,SMILES,inhibition
1,COc1cccc(-c2sc3ccc(OC)cc3c2-c2ccc(OCCN3CCCCC3)cc2)c1,87.9% (active)
2,CC(=O)Nc1cccc(Nc2ccc(C#N)cc2)c1,-24.3%
3,O=C1/C(=C/c2ccc(F)cc2)SC(=S)N1CCCC(=O)N1CCCCC1CCO (stereo not given),58.3% (active)
4,Cc1nn(Cc2ccccc2Cl)c(C)c1NC(=O)Cn1nc([N+](=O)[O-])c(Cl)c1C,-1.84%
5,CC(C)(CCl)C(=O)Nc1ccc(Sc2ccc(F)cc2)cc1,-14%
6,CC(=O)Nc1cc(-c2ccc(N3CCN(C)CC3)cc2)cn2c(-c3ccc(F)cc3)cnc12,-24.9%
7,O=C(Nc1ccc(Cl)cc1)c1csc([C@H]2C[C@H](O)[C@@H](CO)O2)n1,-232%
8,OCCC1CN(Cc2cccc(OC3CCCC3)c2)CCN1Cc1ccsc1 (stereo not given),18.8%
9,CCOc1ccc2nc(Cl)c(C3CC(c4ccccc4)=NN3C(=O)c3cccs3)cc2c1 (stereo not given),55.1% (active)
10,CCOc1ccc(N2CC(C(=O)N/N=C/c3sccc3C)CC2=O)cc1 (stereo not given),13.4%
11,CNC[C@H]1OCc2cnnn2CCCC(=O)N([C@H](C)CO)C[C@@H]1C,-4.6%
12,CCC1CCCCN1CCCNC(=O)c1cc2c(Cl)nc3ccccc3c2s1 (stereo not given),100% (active)
13,COc1ccc(-c2cc3nc(NCCOc4ccccc4)ccn3n2)cc1,-70.4%
14,COc1ccc(NC(=O)C2Cc3c(-c4cccc(NC(C)=O)c4)ccnc3O2)cc1OC (stereo not given),24%
15,COCOc1cccc(CN2CCC(C)(Oc3ccc(SC)cc3)C2)c1 (stereo not given),-1.46%
16,CCc1nc2c(OCCC3CCCCC3)cccn2c1N(C)C(=O)c1ccco1,5.45%
17,O=C(COC(=O)c1ccc(F)cc1F)Nc1ncccn1,22.2%
18,CC(C)CCNC(=O)c1[nH]c(C(F)(F)F)nc1-c1ccccc1,11.4%
19,CCOC(=O)c1c(NC(=O)c2ccc(S(=O)(=O)N(C)CC3CCCO3)cc2)sc2c1CC(C)(C)NC2(C)C (stereo not given),85.8% (active)
20,O=C(Cc1csc(Nc2nc(=S)[nH]c3ccccc23)n1)NCCCN1CCN(c2cccc(Cl)c2)CC1,53.1% (active)
21,COc1ccccc1CNC(=O)c1cc(-c2cc(Cl)ccc2C)n[nH]1,32.1%
22,COc1ccc(NC(=O)C2(C)Cc3c(-c4cccc(NC(C)=O)c4)ccnc3O2)cc1 (stereo not given),-10.2%
23,COc1ccc(OCC(O)CNCCNc2nccc(C(F)(F)F)n2)cc1 (stereo not given),1.34%

row,SMILES,inhibition
1,CN(CCO)C(=O)c1nc[nH]c1C(=O)N(C)Cc1ccccc1,-1.65%
2,CCNC(=O)C1(C)CCCN1C(=O)c1ccc(N(C)C)cc1 (stereo not given),-3.48%
3,CCCCCCCCCCOC(=O)Cn1c(COc2cccc(OC)c2)[n+](C)c2ccccc21,102% (active)
4,CN[C@H](C(=O)NC[C@H]1O[C@@H](n2cnc3c(N)ncnc32)[C@H](O)[C@@H]1O)[C@@H](C)OCc1ccccc1,-6.23%
5,COc1ccc(CNC(=O)C(c2ccc(O)cc2)N(Cc2ccco2)C(=O)c2snc(C(N)=O)c2N)cc1 (stereo not given),56.7% (active)
6,Cc1ccc(C)c(C(O)c2ncc(-c3cccc4ccccc34)[nH]2)c1 (stereo not given),17.3%
7,COc1cccc(/C=N/Nc2cc(C)nc(-c3ccccc3O)n2)c1O,79.9% (active)
8,Cc1ccc(C(=O)O/N=C(\N)c2ccccn2)cc1Cl,62.4% (active)
9,CCC(C)C(CO)NC(=O)/C=C/[C@H]1O[C@@H](n2cnc3c(NC(=O)c4ccccc4)ncnc32)[C@H](O)[C@@H]1O (stereo not given in full),10.6%
10,O=C(O)CSc1c2c(nc3cc(C(=O)Nc4cccc(C(F)(F)F)c4)ccc13)CCCC2,13.5%
11,CC(C)C[C@H](CO)Nc1nc(N(C)c2cccc(Cl)c2)c2ncn(C(C)C)c2n1,12.4%
12,COc1ccccc1N(CCOc1ccccc1)S(=O)(=O)c1ccccc1,18.4%
13,CCN1CCCC1CNC(=O)c1cc2cc(OC)c(OC)cc2[nH]1 (stereo not given),18%
14,CC(C)(C)C(=O)NC(NC(=S)Nc1ccc(S(N)(=O)=O)cc1)C(Cl)(Cl)Cl (stereo not given),17%
15,CCc1nc2ccc(C(=O)Nc3ccc(OC)c(OC)c3)cn2c1N(C)C(=O)c1cccc(OC)c1,-9.49%
16,O=C(Nc1ccc(F)cc1)C1CCCN(S(=O)(=O)c2ccc(-n3cnnn3)cc2)C1 (stereo not given),24.8%
17,Clc1ccc(-c2cc(-c3ccccn3)on2)c(Cl)c1,-90.8%
18,CN(c1ccccc1)S(=O)(=O)c1cc(C(=O)Nc2nc3ccccc3[nH]2)ccc1Cl,5.63%
19,CC(=O)NC(c1ccccc1)c1nc(-c2cccc(C(C)C)c2)cs1 (stereo not given),4.34%
20,CC(C)c1ccc(CC(=O)N2CCC2(C)C(=O)NS(=O)(=O)c2ccc(C(C)(C)C)cc2)cc1 (stereo not given),11.3%
21,O=C(Nc1cccc(O)c1)c1ccc(C(=O)c2ccccc2)o1,-268%
22,Cc1ccc(S(=O)(=O)CCC(=O)Nc2nnc(CC(C)C)s2)cc1,10.6%
23,Nc1ncnc2c1ncn2[C@@H]1O[C@H](C(=O)NCC(F)(F)F)[C@@H](O)[C@H]1O,4.09%

row,SMILES,inhibition
1,CCN(CC(=O)Nc1c(F)cccc1F)C(=O)c1ccc(S(=O)(=O)N2CCCCC2)cc1,3.57%
2,CC(=O)Nc1cccc(-c2cc(NC(C)=O)c3ncc(-c4ccccc4)n3c2)c1,20.6%
3,Cc1cccc(/C(N)=N/OC(=O)c2ccccc2Cl)c1,-145%
4,COc1cccc(CN(C)CC(O)COC(c2ccccc2)c2ccccc2C)c1 (stereo not given),4.99%
5,O=C1C=CC(=O)N1c1ccc(N2CCCCC2)cc1,108% (active)
6,CC(=O)Oc1ccc(Cn2c(C)c(C(=O)NCc3ccc(C#N)cc3)sc2=O)cc1,9.61%
7,CC(C)NC(=O)Nc1ccc2c(c1)C(=O)N([C@H](C)CO)C[C@H](C)[C@@H](CN(C)Cc1ccc(C(F)(F)F)cc1)OCCCC[C@@H](C)O2,12.5%
8,C=CCC1(C#N)C(=S)NC(C)=C(C(=O)OCC)C1c1ccccc1 (stereo not given),3.78%
9,Cc1ccc([C@@H]2CC(=O)[C@@H]3CN(S(=O)(=O)c4ccc(C)cc4)[C@H](c4ccccc4F)C[C@@H]3N2S(=O)(=O)c2ccc(Cl)cc2)cc1,13.7%
10,Cc1cn([C@H]2C[C@H](O)[C@@H](/C=C/C(=O)NCCCc3ccccc3)O2)c(=O)[nH]c1=O,9.64%
11,Cc1csc(NC(=O)CSc2nc(=O)n(CCCN(C)C)c3c2CCC3)n1,4.74%
12,COc1cc(/C=C/c2ccc(/C=C/c3cc(OC)c(OC)c(OC)c3)cc2)cc(OC)c1OC,61.8% (active)
13,Cc1c(C(=O)NCC2CC2)sc(=O)n1Cc1cccc(F)c1,-1.67%
14,CCCc1nc(NCc2ccc3c(c2)OCO3)c2nnn(Cc3ccccc3Cl)c2n1,1.34%
15,CCCCC[C@@H]1C=C(C(=O)OCC)[C@H](c2ccccc2)N1S(=O)(=O)c1ccc(C)cc1,12.8%
16,CCc1ccc(-n2c(SCc3cc(=O)n4cc(Br)ccc4n3)nc3[nH]ncc3c2=O)cc1,54.1% (active)
17,Cc1nc2c(c(C)nn2-c2ccccc2)c(C)c1C,21.8%
18,Cc1noc(C)c1C(=O)NCC1COc2ccccc2O1 (stereo not given),15.8%
19,Nc1nc(NC(=O)/C=C/c2ccccc2)nn1-c1ccccc1,-6.78%
20,COCCNC(=O)c1ccc(Cn2c(SCC(=O)NCC3CCCO3)nc3ccc(Br)cc3c2=O)cc1 (stereo not given),-11.8%
21,CC(=O)Nc1cccc(-c2cc(NC=O)c3ncc(-c4ccc(F)c(Cl)c4)n3c2)c1,40.1%
